Some of the results follow. Records with an inconclusive call do not appear. The source made the active and inactive calls. The call rests on the fitted dose curve; in most records, active means well fitted curve in the direction sought with a large enough effect; inconclusive means small, poorly fitted or top-dose-only effect, or another doubt; inactive means no such curve, though single readings can be large or run the other way.
These compounds were tested against RAF proto-oncogene serine/threonine-protein kinase (Homo sapiens) (UniProt P04049) (assay: Assay for Inhibitors of the ERK Signaling Pathway using a Homogeneous Screening Assay: c-Raf Inhibition). Conditions: homogeneous biochemical assay; series mostly up to 76.9 µM.
Chain of RAF proto-oncogene serine/threonine-protein kinase (Homo sapiens) (P04049 whole entry, looked up): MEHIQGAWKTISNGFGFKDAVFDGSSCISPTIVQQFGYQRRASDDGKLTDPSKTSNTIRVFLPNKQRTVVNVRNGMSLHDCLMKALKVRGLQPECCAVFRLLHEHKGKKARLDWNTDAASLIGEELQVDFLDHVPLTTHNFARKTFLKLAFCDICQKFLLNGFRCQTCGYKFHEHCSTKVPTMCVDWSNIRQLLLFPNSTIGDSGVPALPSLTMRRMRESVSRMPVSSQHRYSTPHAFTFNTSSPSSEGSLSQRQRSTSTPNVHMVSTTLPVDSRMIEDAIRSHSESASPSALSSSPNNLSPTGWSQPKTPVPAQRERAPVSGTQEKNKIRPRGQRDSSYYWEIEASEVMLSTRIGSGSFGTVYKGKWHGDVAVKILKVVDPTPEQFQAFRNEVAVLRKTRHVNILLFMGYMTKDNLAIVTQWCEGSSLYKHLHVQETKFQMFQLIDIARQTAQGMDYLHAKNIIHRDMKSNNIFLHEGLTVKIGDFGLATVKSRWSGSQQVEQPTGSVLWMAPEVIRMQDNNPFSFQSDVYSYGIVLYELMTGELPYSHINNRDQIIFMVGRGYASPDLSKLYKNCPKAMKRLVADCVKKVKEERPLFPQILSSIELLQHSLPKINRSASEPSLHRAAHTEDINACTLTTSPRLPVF
From the text: qHTS Assay for Inhibitors of the ERK Signaling Pathway using a Homogeneous Screening Assay
NIH Chemical Genomics Center [NCGC]
NIH Molecular Libraries Screening Centers Network [MLSCN]
Assay Submitter (PI): Dr. Wei Zheng, NCGC/NIH
The Ras/extracellular-signal-regulated kinase (ERK) mitogen activated protein (MAP) kinase signaling pathway (ERK1/2 cascade) plays is a key role in transmitting signals from the cell surface to the nucleus (Nishida and Gotoh 1993; Chang and Karin, 2001). The cascade is initiated by the small G-protein Ras, which recruits Raf […], where activation occurs. Alternatively, this pathway can be activated by elevating intracellular cAMP.
Activation of the ERK pathway is essential in increased cell division and cell survival. Sustained and constitutive activation of the ERK pathway, however, has been linked to uncontrolled cell proliferation, increased cell survival, and tumor progression. Thus, the ERK has been as an attractive target for cancer chemotherapy in the past few years (Sebolt-Leopold and Herrera, 2004). […]
The HTRF kinase assay (components supplied as kit by Cisbio) was chosen for the EGFR and EGFR mutant enzyme assays that applied the time resolved fluorescence resonance energy transfer (TR-FRET) principle. […]

Structure (SMILES)	outcome
O=[N+]([O-])c1ccccc1N/N=C1\CCc2ccccc21	inactive
CN(C)c1ccc(Nc2c3c4c(cccc4n(C)c2=O)C(=O)c2ccccc2-3)cc1	inactive
